# Values of other authors, collected in PubChem BioAssay AID977610.
# About 3,600 (100%) of roughly 3,600 compounds were called active. No cut-off is given here; in the data, nearly all actives have Ki up to about 18000 µM. The set was probably picked from earlier hits. The list shows a part of the results. Where a SMILES comes first, the peptide text is derived from it. Residues, ends and D or L forms follow the SMILES beside them. Peptide text beside a SMILES is read from it. The star is where a group is joined. Bz = O=C(c1ccccc1)*
# Assay: PubChem AID 977610
# Conditions: PDB protein-ligand complexes, literature Ki
molecule,measurement,setting,value
CC(C)C[C@H](N)C(=O)N[C@@H](CS)C(=O)N[C@@H](CO)C(=O)N[C@@H](CC(=O)O)C(=O)N[C@@H](CCCN=C(N)N)C(=O)NCC(=O)N[C@@H](CS)C(=O)N[C@@H](CCC(=O)O)C(=O)N[C@@H](CC(N)=O)C(=O)N[C@@H](CCCN=C(N)N)C(=O)N[C@@H](Cc1c[nH]c2ccccc12)C(=O)N[C@@H](CS)C(=O)N[C@@H](CCCCN)C(N)=O (H-LCSDRGCENRWCK-NH2),Ki,"protein: urokinase-type plasminogen activator (uPA), PDB entry 4mnx",17.7 µM (active)
NCCCC[C@H](NC(=O)[C@H](CCCN=C(N)N)NC(=O)[C@H](CC(N)=O)NC(=O)[C@H](CCC(=O)O)NC(=O)[C@H](CS)NC(=O)CNC(=O)[C@H](CCCN=C(N)N)NC(=O)[C@H](CC(=O)O)NC(=O)[C@H](Cc1c[nH]c2ccccc12)NC(=O)[C@H](CS)NC(=O)[C@@H](N)CCC(N)=O)C(=O)N[C@@H](CS)C(=O)N[C@@H](CC(N)=O)C(N)=O (H-QCWDRGCENRKCN-NH2),Ki,"protein: urokinase-type plasminogen activator (uPA), PDB entry 4mnw",1.72 µM (active)
C#C[C@@H]1N[C@@H](C)[C@@H](O)[C@H]1O,Ki,"protein: Alpha-L-fucosidase Fuc2970, PDB entry 4pct",0.07 µM (active)
NC(N)NCCCNC(=O)[C@@H]1CCCCN1C(=O)[C@@H](CC1CCCCC1)NCC(=O)O,Ki,"protein: bovine trypsin, PDB entry 1k1o",0.675 µM (active)
Nc1[nH]c(=S)nc2[nH]ncc12,Ki,"protein: PDE10A2, PDB entry 4lkq",450 µM (active)
NC(N)NCCC[C@H](N)[P+](O)(O)O,Ki,"protein: M1 family aminopeptidase, PDB entry 4k5m",193 µM (active)
NC(N)NCCCC[C@H](N)[P+](O)(O)O,Ki,"protein: M1 family aminopeptidase, PDB entry 4k5l",11 µM (active)
C[C@@H]1N[C@@H](C#Cc2ccccc2)[C@H](O)[C@@H]1O,Ki,"protein: Alpha-L-fucosidase Fuc2970, PDB entry 4pcs",0.014 µM (active)
C[C@H](NC(=O)[C@H](C)NC(=O)[C@H](Cc1cc(-c2ccc(-c3cccc(Cl)c3)cc2)no1)C[P+](O)(O)c1ccc(Br)cc1)C(N)=O,Ki,"protein: Macrophage metalloelastase (F171D mutation), PDB entry 4gr0",0.00028 µM (active)
C[C@H](NC(=O)[C@H](C)NC(=O)[C@H](Cc1cc(-c2ccccc2)no1)C[P+](O)(O)c1ccc(Br)cc1)C(N)=O,Ki,"protein: Macrophage metalloelastase (F171D mutation), PDB entry 4gr8",0.0147 µM (active)
N=Cc1nc(N2CCOCC2)nc(N(Cc2ccc(Cl)cc2)C2CCCCC2)n1,Ki,"protein: CATHEPSIN L1, PDB entry 4axm",0.013 µM (active)
C[C@H](NC(=O)[C@H](CO)N[C@H](O)CSCCNC(=O)CCNC(=O)[C@H](O)C(C)(C)CO[P+](O)(O)O[P+](O)(O)OCc1oc(-n2cnc3c(N)ncnc32)c(O)c1O[P+](O)(O)O)C(=O)N[C@@H](CO)C(=O)N[C@@H](CCC(=O)O)C(=O)O,Ki,"protein: N-terminal acetyltransferase A complex subunit nat1, PDB entry 4kvm",8.9 µM (active)
H-PLSFLV-OH,Ki,"protein: LSD1-CoREST complex, PDB entry 3zmv",55 µM (active)
H-PTSII-OH,Ki,"protein: CFTR Associated Ligand (CAL) PDZ domain, PDB entry 4joh",450 µM (active)
H-PKSFLV-OH,Ki,"protein: LSD1-CoREST complex, PDB entry 3zmu",49.6 µM (active)
CC(C)C[C@H](NC(=O)[C@@H](NC(=O)CNC(=O)c1ccccc1)C(C)C)C(=O)N[C@@H](CCCCN)C(=O)N[C@@H](CCC(=O)O)C(=O)N[C@@H](Cc1ccc(O)cc1)C(=O)NCC(=O)N[C@H](C(=O)O)C(C)C (Bz-GVLKEYGV-OH),Ki,"protein: NAD-DEPENDENT PROTEIN DEACYLASE SIRTUIN-5, MITOCHONDRIAL zebrafish Sirtuin 5, PDB entry 4uub",17.2 µM (active)
CC[C@H](C)[C@H](NC(=O)[C@@H](NC(=O)[C@H](CO)NC(=O)[C@@H](N)CC(=O)O)[C@@H](C)CC)C(=O)O (H-DSII-OH),Ki,"protein: CFTR Associated Ligand (CAL) PDZ domain, PDB entry 4k72",1000 µM (active)
O=[N+]([O-])c1ccc(NNC(=S)Nc2ccc(F)cc2)c([N+](=O)[O-])c1,Ki,"protein: GTPase HRas(T35S mutant), PDB entry 2lwi",773 µM (active)
CCCCCCc1cccc(NC(=O)[C@H](N)CC[P+](O)(O)O)c1,Ki,"protein: Lipid G protein-Coupled Receptor, PDB entry 3v2w",0.077 µM (active)
NC(N)c1ccc(CNC(=O)[C@@H]2CCN2C(=O)[C@H](NCC(=O)O)C2CCCCC2)cc1,Ki,"protein: THROMBIN, PDB entry 4bah",0.00201 µM (active)
NC(=O)CN[C@@H](C(=O)N1CC[C@H]1C(=O)NCc1ccc(C(N)N)cc1)C1CCCCC1,Ki,"protein: THROMBIN, PDB entry 4bao",0.00429 µM (active)
CN(C)C(=O)CN[C@@H](C(=O)N1CC[C@H]1C(=O)NCc1ccc(C(N)N)cc1)C1CCCCC1,Ki,"protein: THROMBIN, PDB entry 4bam",0.00114 µM (active)
C[C@@H](O)[C@H](N)C(=O)NS(=O)(=O)c1cccc(-c2ccc3[nH]ncc3c2)c1,Ki,"protein: Threonine--tRNA ligase, cytoplasmic, PDB entry 4hwt",50 µM (active)
Cc1cc(-c2nn(C(C)C)c3ncnc(N)c23)cc2ccc(OCc3ccccc3)nc12,Ki,"protein: Mitogen-activated protein kinase 1 (Q103A, C164L mutant), Rat Erk2, PDB entry 4n4s",0.133 µM (active)
CC(=O)NCCCC[C@H](NC(=O)[C@H](CCCN=C(N)N)NC(=O)[C@H](Cc1cnc[nH]1)NC(=O)[C@@H](N)CCCN=C(N)N)C(=O)N[C@H](C(=O)O)C(C)C (H-RHRK(Ac)V-OH),Ki,"protein: Bromodomain-PHD Finger Module of Human Transcriptional Co-Activator CBP, PDB entry 4n3w",315 µM (active)
OC[C@@H]1[C@@H](O[C@@H]2O[C@H](CO)[C@@H](O)[C@H](O)[C@@H]2O)[C@H](O)[C@H](O)c2nccn21,Ki,"protein: GH26 beta-mannanase CjMan26C from Cellvibrio japonicus, PDB entry 4cd5",0.194 µM (active)
same,Ki,"protein: GH113 beta-mannanase AaManA from Alicyclobacillus acidocaldarius, PDB entry 4cd8",1300 µM (active)
